Shown are actives, neighbours in structure and some others; about 7.4% of the full set was active somewhere.
FLuc modulator: inhibits or activates purified firefly luciferase, miR-21 counter-screen | 360,000 compounds, 6.9% hits | Potency, µM (highest dose often 57.5 µM), for the others: top-dose activity change, negative = inhibition, hits mostly inhibitors | purified FLuc, Km substrates, luminescence inhibition;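 note: plate controls were vehicle for no effect and reference inhibitor for full effect; nearly all actives have a fitted effect of over 55% in size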
Target sequence (P08659 whole entry, looked up): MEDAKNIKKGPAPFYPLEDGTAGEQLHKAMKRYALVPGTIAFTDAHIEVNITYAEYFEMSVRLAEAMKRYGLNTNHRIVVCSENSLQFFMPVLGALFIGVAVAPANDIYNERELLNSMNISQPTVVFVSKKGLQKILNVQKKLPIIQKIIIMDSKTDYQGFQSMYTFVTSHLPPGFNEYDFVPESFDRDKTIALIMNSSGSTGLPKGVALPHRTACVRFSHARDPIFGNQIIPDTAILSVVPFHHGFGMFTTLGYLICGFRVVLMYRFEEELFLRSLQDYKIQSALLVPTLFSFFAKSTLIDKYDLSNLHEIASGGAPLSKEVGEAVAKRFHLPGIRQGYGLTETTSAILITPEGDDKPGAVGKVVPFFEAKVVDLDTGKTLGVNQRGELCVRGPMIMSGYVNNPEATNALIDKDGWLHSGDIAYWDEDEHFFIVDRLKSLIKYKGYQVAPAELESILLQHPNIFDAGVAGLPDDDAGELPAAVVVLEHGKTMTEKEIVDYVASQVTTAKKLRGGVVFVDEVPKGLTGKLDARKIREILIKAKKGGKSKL
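Purified P. pyralis luciferase (10nM final) with 10uM D-luciferin and 10uM ATP (Km levels) in 50mM Tris acetate pH 7.5, 10mM Mg acetate, 0.01% Tween-20, 0.05% BSA; qHTS 6-point titration, ~60 µM downward; luminescence read.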
ELG1 genotoxic: induces genotoxicity in HEK293T cells with luciferase-tagged ELG1; AID 504466; Potency, µM (series often up to 46 µM), without a hit: at the top dose activity change, positive = activation, actives largely listed as activators; 330,000 compounds, 1.3% hits; HEK293T ELG1-luciferase reporter, luminescence, 16 h; note: % of control where 0% means no effect; nearly all actives have a fitted effect of over 60% in size
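Reporter readout depends on ELG1 protein level, which increases with genetic stress. After 16 hr compound exposure at 37 °C, luciferase activity was quantified using ONE-Glo.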
Rab9 prom act: activates the Rab9 promoter. Huh7 Rab9 promoter-luciferase reporter, luminescence, 24 h. 320,000 compounds, 2.8% hits. Potency, µM (series often up to 9.22 µM), without a hit: top-dose activation, negative = inhibition, hits mostly activators; note: % of control where 0% means no effect; nearly all actives have a fitted effect of over 60% in size
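Quantitative HTS format; Huh7 Rab9-luciferase reporter cells (1500/well) receive compound 2 h post-plating, incubate 24 h at 37 °C, then get luciferase reagent for 10 min before luminescence reading.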
KinaseGlo FLuc: blocks Kinase-Glo luciferase, a counter-screen artifact | Q27757 | Kinase-Glo luciferase, ATP luminescence, 8 min | Potency, µM (top dose mostly 38.3 µM), for inactives: at the highest dose activity change, negative = inhibition, most hits filed as inhibitors | 200,000 compounds, 0.28% hits; note: % is set by controls: 0 for no effect and ±100 for the full control effect; nearly all actives have a fitted effect of over 60% in size
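Light output from Kinase-Glo luciferase with luciferin and 10 uM ATP in 50 mM imidazole pH 7.2, KCl, MgCl2, Tween 20, BSA; compound pin-delivered, 8-min ambient incubation, then luminescence read.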
NPC1 promoter act: activators of NPC1 promoter. Huh7 NPC1 promoter luciferase reporter, 24 h. Potency, µM (top dose mostly 9.22 µM), without a hit: at the top dose activation, hits mostly activators. 320,000 compounds, 2.4% hits. AID 485313; note: % of control where 0% means no effect; nearly all actives have a fitted effect of over 60% in size
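Huh7 reporter cells (NPC1 promoter driving luciferase) are dosed with compound for 24 h at 37 °C, 5% CO2; luciferase detection reagent is then added and luminescence measured after 10 min at ambient temperature.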
SMN2 splice up: enhancers of SMN2 splice variant expression | Potency, µM (doses to about 46.1 µM), for the others: top-dose activity change, positive = activation, actives largely listed as activators | HEK293 SMN2-luciferase splicing reporter, luminescence, 30-36 h | 210,000 compounds, 2.8% hits; note: % of control where 0% means no effect; nearly all actives have a fitted effect of over 55% in size
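qHTS luciferase splicing reporter: luminescence rises when SMN2 exon 7 is included in transfected HEK293 cells. Compound exposure lasted 30-36 h at 37C, with 4.5 mM final sodium butyrate as control, followed by a ONE-Glo read.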
Starred values were filed as active, the others as inactive; ? = inconclusive; nt = not tested or not shown; [ ] = remark or other dose. Calls come from the whole dose curve; as a rule, active = well fitted curve in the direction sought with a large enough effect; inconclusive = small, poorly fitted or top-dose-only effect, or another doubt; inactive = no such curve, though single readings can be large; an effect the other way counts as inactive or inconclusive. Potency is the fitted concentration of half-maximal effect.

SMILES	FLuc modulator	ELG1 genotoxic	Rab9 prom act	KinaseGlo FLuc	NPC1 promoter act	SMN2 splice up
CC(C)C(O)(C(C)C)C(C)C	nt	nt	nt	-2%[7.66 µM]	nt	-3%[9.22 µM]
CC(Cc1cnccn1)NC(=O)c1cc(COc2ccc(F)cc2F)on1 (stereo not given)	-11%	0%	-8%	nt	-1%	nt
NC(=O)c1ccccc1NC(=O)Nc1ccccc1Cl	?	2%	-2%	-12%	-2%	-6%
O=C(Nc1ccccc1C(=O)O)c1cc(S(=O)(=O)N2CCOCC2)cs1	19µM*	1%	4%	0%	1%	9%
O=C(Nc1cccnc1)Nc1ccc2c(c1)OCO2	12µM*	17%	?	?	?	?
O=C(Nc1ccc2c(c1)OCO2)Nc1cnccn1	?	?	12%	-8%	15%	58%
COc1cc(C(=O)NCc2ccc(S(N)(=O)=O)cc2)ccc1OCC(=O)N1CCOCC1	3%	-1%	2%	nt	-2%	nt
CCCCn1cnc2cc(NC(=O)c3cc(OC)c(OC)c(OC)c3)ccc21	-18%	nt	nt	nt	nt	-2%
O=C(NCC1CCCO1)c1csc(Nc2cccc3ccccc23)n1 (stereo not given)	21µM*	?	-28%	13µM*	-30%	nt
COc1ccc(C2=NN(c3nc(C(=O)O)cs3)C(O)(C(F)(F)F)C2)c(OC)c1 (stereo not given)	11µM*	0%	-4%	-5%	-1%	-4%
Cc1ccc(/C=C2\OC(=O)c3ccccc32)cc1	1.1µM*	?	0%	-9%	-2%	?
CCCn1c(SCC(=O)NC2CCCC2)nnc1-c1cccnc1	0%	0%	0%	nt	0%	nt
CC(C)(C)SCCNC(=O)c1ccccc1	?	15%	3.2µM*	-1%	?	30%
COc1ccc(-c2cn3c(n2)CCC3)cc1	13µM*	?	1.6µM*	-10%	2.5µM*	13µM*
COc1ccc(Cl)cc1NC(=O)c1cc2nc(-c3ccc4c(c3)OCO4)cc(C(F)(F)F)n2n1	-2%	nt	nt	nt	nt	1%
Cc1ccc(S(=O)(=O)CC(=O)N2CCN(c3cccc(C(F)(F)F)c3)CC2)cc1	7%	-5%	4%	nt	0%	nt
O=C(O)c1cccc(NC(=O)c2ccc3c(c2)C(=O)N(c2cccc([N+](=O)[O-])c2)C3=O)c1	3.8µM*	0%	-1%	nt	2%	nt
Clc1ccccc1Nc1nc(-c2ccncc2)nc2ccccc12	0%	-3%	-6%	nt	-4%	nt
C/C(=N\OC(=O)c1cccc(Cl)c1)c1sc(C)nc1C	6.7µM*	4%	6%	-3%	-3%	nt
CC(=O)Nc1ccc2ccccc2c1	?	?	15%	18%	21%	7%
CCCC(=O)Nc1nc2ccc(NC(=O)c3ccccc3F)cc2s1	-22%	-2%	-12%	-2%	-30%	nt
Cc1cc(Cl)ccc1OCc1cn2cccnc2n1	12µM*	?	3.2µM*	-4%	3.5µM*	13µM*
CCN(C(=O)c1c(C)noc1C)c1c(N)n(Cc2ccccc2)c(=O)[nH]c1=O	2%	-1%	0%	nt	-1%	nt
COc1ccccc1-n1cnc2cc(C(=O)NCc3ccco3)ccc21	-17%	16%	1%	2%	-1%	16%
COc1ccc(S(=O)(=O)Nc2cccc(-c3ccc(N4CCCCCC4)nn3)c2)cc1OC	6µM*	18%	4%	nt	18%	nt
SMILES	FLuc modulator	ELG1 genotoxic	Rab9 prom act	KinaseGlo FLuc	NPC1 promoter act	SMN2 splice up
COc1cc(/C=C(/C#N)c2nc(-c3cc4ccccc4oc3=O)cs2)cc([N+](=O)[O-])c1O	12µM*	-1%	-1%	nt	-2%	nt
COc1ccc2cc(-c3ccccc3)c(=O)oc2c1	2.4µM*	2.6µM*	0.71µM*	nt	1.3µM*	nt
CCn1c(SCC(=O)Nc2oc(-c3ccccc3)c(-c3ccccc3)c2C#N)nnc1-c1cc(OC)cc(OC)c1	3%	1%	-3%	1%	-3%	-6%
O=C(N/N=C/c1cccc(Cl)c1)C1CCCC1	?	?	18%	nt	19%	nt
CC(C)(C)c1ccc(S(=O)(=O)N(CCCN2CCOCC2)Cc2cccs2)cc1	-9%	-11%	-5%	0%	0%	nt
O=C1C2C3C=CC(C3)C2C(=O)N1CCCCCCN1C(=O)C2C3C=CC(C3)C2C1=O (stereo not given)	4.3µM*	?	4µM*	11µM*	-19%	nt
Oc1ccccc1CNc1ccc2c(c1)OCCO2	12µM*	?	3.5µM*	-5%	14%	nt
COCC(=O)Nc1nc(-c2ccc(-c3ccccc3)cc2)cs1	?	0%	0.79µM*	nt	2.2µM*	nt
CCCOc1ccc(-c2nc(OC)c3ccccc3n2)cc1	13µM*	5%	3%	-6%	19%	-10%
CCC(=O)Nc1cccc(-n2nnnc2SCC(=O)NCc2ccco2)c1	3%	10%	2%	1%	5%	-10%
COCCn1c(=O)c(CCc2ccccc2)nc2cnc(OC)nc21	nt	nt	nt	-2%	nt	-9%
COc1cc(OC)cc(C(=O)Nc2cc(C)on2)c1	4%	3%	-2%	nt	-1%	nt
COc1cc(N/N=C(\C)c2ccc(O)c(C)c2)nc(-c2ccccc2)n1	15µM*	-7%	-12%	3%	-6%	nt
O=C(c1cc(-c2cccs2)on1)N1CCN(c2ccccc2)CC1	17µM*	0%	2%	-5%	-2%	3%
COC1=C(OC)C(=O)c2ccccc2C1=O	nt	nt	-42%[46.1 µM]	-5%	-24%[46.1 µM]	-96%
Cc1n[nH]c(=O)c2c(NC(=O)CSc3ccccc3Cl)oc(C)c12	-7%	-3%	-4%	nt	-1%	nt
O=C(/C=C/c1ccc2c(c1)OCCCO2)c1ccccc1O	0.27µM*	16µM*	1.8µM*	?	3.2µM*	?
COc1nc(-c2ccccc2)ccc1-c1noc(-c2ccc(F)cc2)n1	4%	-1%	11%	-2%	0%	12%
On1c(-c2ccc(Cl)cc2)nc2ccccc21	19µM*	10%	?	?	?	-27%
Cc1cc(C)c(C)c(OCC(=O)O/N=C(\N)c2ccccn2)c1	-9%	0%	-4%	-2%	0%	-10%
Cc1cc(C)cc(C(=O)NCC(=O)OCC(=O)Nc2cccnc2Cl)c1	5%	0%	2%	2%	-5%	4%
O=C(O)CCCC[C@H]1SC[C@H]2NC(=O)N[C@@H]21	nt	nt	nt	1%[17.1 µM]	nt	7%[20.6 µM]

From PubChem BioAssay
